A selection: hits, their analogues and other compounds. The true share with any hit is near 9%.
HPGD inh: qHTS Assay for Inhibitors of HPGD (15-Hydroxyprostaglandin Dehydrogenase). 15-hydroxyprostaglandin dehydrogenase [NAD(+)] (Homo sapiens), P15428. purified HPGD, NADH fluorescence kinetic, PGE2 substrate. Potency, µM, without a hit: at the top dose activity change, negative = inhibition, usual class: inhibitors. hit rate 4.3% among 150,000. AID 894, 2007; active = well fitted inhibition curve with a large enough effect, not every such curve was filed as active; inconclusive = small, poorly fitted or top-dose-only effect, or another doubt; inactive = no such curve, though single readings can be large or run the other way
Target sequence (P15428 whole entry, looked up): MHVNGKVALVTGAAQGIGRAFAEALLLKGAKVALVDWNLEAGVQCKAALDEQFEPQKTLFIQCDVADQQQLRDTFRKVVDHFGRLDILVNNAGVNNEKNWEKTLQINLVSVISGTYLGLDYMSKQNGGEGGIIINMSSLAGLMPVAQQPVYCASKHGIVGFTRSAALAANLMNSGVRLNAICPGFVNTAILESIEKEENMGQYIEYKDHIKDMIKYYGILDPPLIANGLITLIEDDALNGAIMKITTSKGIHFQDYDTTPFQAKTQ
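NADH formation kinetics: reaction with 30 uM PGE2 and 1 mM NAD+ (final), 20 nM enzyme, Tris-HCl pH 8 with Tween 20, after 15 min compound preincubation at room temperature. Fluorescence change, last versus first of five reads.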
IMPase Li cell: qHTS Assay for Identifying the Cell-Membrane Permeable IMPase Inhibitors: Potentiation with Lithium; CHO-M1 cells, IP1 TR-FRET (IP-One), carbachol + lithium; Potency, µM (series often up to 59.4 µM), inactives show top-dose activity, negative = IMPase inhibition, hits mostly inhibitors; hit rate 0.35% among 210,000;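 also: IP1 builds up when IMPase is blocked and the TR-FRET signal falls; plate controls were basal vehicle for no effect and high inhibitor control for full effect; nearly all actives have a fitted effect of over 50% in size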
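Test compounds were applied to CHO-M1 cells previously cultured for 16–30 h at 2000 per well. A small lithium amount accompanied them; after 30 min at 37C, IP1 was quantified by TR-FRET.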
Luc counter: Counterscreen for Luciferase (Kinase-Glo TM) Inhibition; Luciferin 4-monooxygenase (Photuris pensylvanica), Q27757; Kinase-Glo luciferase, ATP luminescence, 8 min; Potency, µM (titrated, usually from 38.3 µM), without a hit: at the highest dose activity change, negative = inhibition, actives largely listed as inhibitors; hit rate 0.28% among 200,000; also: nearly all actives have a fitted effect of over 60% in size
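Kinase-Glo luciferase light output from ATP and luciferin was measured with 10 uM ATP, within the enzyme's linear range. Buffer: 50 mM imidazole pH 7.2, 50 mM KCl, 7 mM MgCl2, 0.01% Tween 20, 0.05% BSA; luminescence read after 8 min at ambient temperature.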
ALDH1A1 inh: qHTS Assay for Inhibitors of Aldehyde Dehydrogenase 1 (ALDH1A1). Potency, µM (titrated, usually from 75.3 µM), for the others: at the highest dose activity, negative = inhibition, hits mostly inhibitors. AID 1030, 2008. hit rate 7.3% among 220,000. Purified ALDH1A1, NADH fluorescence, propionaldehyde substrate; active = well fitted inhibition curve with a large enough effect, not every such curve was filed as active; inconclusive = small, poorly fitted or top-dose-only effect, or another doubt; inactive = no such curve, though single readings can be large or run the other way;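 also: plate controls were no enzyme wells and a reference inhibitor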
Target sequence (P00352 whole entry, looked up): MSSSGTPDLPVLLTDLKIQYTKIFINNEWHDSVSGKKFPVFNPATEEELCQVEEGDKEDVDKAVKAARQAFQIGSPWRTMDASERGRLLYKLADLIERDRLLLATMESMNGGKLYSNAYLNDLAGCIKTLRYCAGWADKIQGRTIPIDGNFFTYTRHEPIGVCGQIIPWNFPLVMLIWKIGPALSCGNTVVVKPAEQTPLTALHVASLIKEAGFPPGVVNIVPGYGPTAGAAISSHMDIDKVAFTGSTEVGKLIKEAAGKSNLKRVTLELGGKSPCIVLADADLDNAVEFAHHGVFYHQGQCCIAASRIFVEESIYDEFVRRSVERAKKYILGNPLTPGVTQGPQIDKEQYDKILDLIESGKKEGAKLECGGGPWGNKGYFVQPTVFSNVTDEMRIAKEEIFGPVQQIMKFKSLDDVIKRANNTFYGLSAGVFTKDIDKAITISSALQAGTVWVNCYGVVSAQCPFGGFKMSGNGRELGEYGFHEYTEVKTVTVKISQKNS
Lamin A splicing: qHTS Assay for Modulators of Lamin A Splicing. Potency, µM (top dose mostly 46.1 µM), for the others: at the highest dose ratio change, negative = inhibition, most hits filed as inhibitors. hit rate 0.01% among 200,000. AID 1487, 2009. HeLa LMNA splicing GFP/RFP minigene ratio, 48 h; active = well fitted inhibition curve with a large enough effect in the signal ratio, with a control signal flat, not every such curve was filed as active; inconclusive = small, poorly fitted or top-dose-only effect, or effect the other way, or a change in a side signal; the % refers to the signal ratio
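S3 HeLa cells stably expressing lamin A-EGFP splicing minigene plus DsRed2, 600 cells/well, 48 h compound exposure at 37C. Laser-scanning cytometry; analysed as GFP (500-530 nm)/RFP (575-640 nm) total intensity ratio; 0.5% DMSO vehicle.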
Starred values were filed as active, the others as inactive; ? = inconclusive; . = no result given; [ ] = remark or other dose. Unless noted, calls follow the shape of the dose curve; as a rule, active = well fitted curve in the direction sought with a large enough effect; inconclusive = small, poorly fitted or top-dose-only effect, or another doubt; inactive = no such curve, though single readings can be large; an effect the other way counts as inactive or inconclusive. Unless noted, % is scaled to controls: 0 for no effect and ±100 for the full control effect; potency is read from the fitted curve at half-maximal effect.

SMILES | HPGD inh | IMPase Li cell | Luc counter | ALDH1A1 inh | Lamin A splicing
CC(CCc1ccccc1)NC(=O)CSc1ccccn1 (centres undefined) | . | 3% | 7% | -4% | .
COc1ccc(CC(=O)N2CCN(C(=O)c3ccco3)CC2)cc1 | ? | 5%[38.3 µM] | -2% | 20µM* | -1%
O=C(NCc1cccs1)C1CCC(CNS(=O)(=O)c2cccs2)CC1 (centres undefined) | -8% | 7%[38.3 µM] | -2% | 14µM* | 3%
COc1ccc(-n2c(=O)c(-c3ccc(Cl)cc3)nc3cnc(N4CCOCC4)nc32)cc1 | -13% | -4% | 1% | ? | .
CCOc1ccc(S(=O)(=O)Nc2ccc(O)c(Sc3ncn[nH]3)c2)cc1 | -11% | 3% | 1% | -12% | ?
O=C1C(c2ccncc2)=C(O)c2ccccc21 | -19% | 37%[38.3 µM] | -21% | ? | 0%
COc1cc([N+](=O)[O-])ccc1NC(=O)COC(=O)C=C(C)C | . | 6% | 0% | -4% | .
Cc1ccc(-c2nc3sc(C#N)c(N)n3c(=O)c2C#N)cc1 | . | -2% | -1% | 20% | ?
O=C(O)CS(=O)CC(=O)Nc1cccc(C(F)(F)F)c1 (centres undefined) | . | -8% | 5% | 1.8µM* | .
CC(=O)N1CCC2(CC1)CCN(c1ncccn1)CC2 | -24% | -4% | 0% | -9% | .
C#CCNC(=O)C1=C[C@H](c2ccc3c(c2)OCO3)C[C@H](OCc2ccc(CO)cc2)O1 | . | 4% | . | 28µM* | .
O=C(CSc1nnc(-c2cccnc2)n1C1CCCCC1)NC1CCCC1 | 22µM* | -11% | 5% | -5% | -16%
CCC(=O)n1nc(-c2ccccc2)nc1SCC(=O)Nc1ccc(C)cc1 | 7.9µM* | 2%[38.3 µM] | 0% | -1% | 4%
Cc1ccc(NC(=O)COC(=O)c2ccc([N+](=O)[O-])o2)cc1S(=O)(=O)N1CCCCCC1 | . | 6% | -3% | ? | 13%[46 µM]
O=C(CSc1nnc(-c2c[nH]c3ccccc23)o1)N1CCCCC1 | 28µM* | -14%[38.3 µM] | -1% | ? | ?
Cc1cc(C)c(C#N)c(SCS(=O)Cc2ccccc2)n1 (centres undefined) | ? | -7%[38.3 µM] | -1% | 8.9µM* | ?
COC(=O)c1sc(NC(=O)c2ccoc2C)nc1C | -22% | 14% | 7.9µM* | -4% | -7%
CCn1cc(C(=O)OCC(=O)Nc2cccc(S(=O)(=O)N3CCOCC3)c2)c(=O)c2ccc(C)nc21 | -7% | 44%[38.3 µM] | 2% | ? | 7%
Cn1nnnc1SCCCNCc1cccc(OCc2ccccc2F)c1 | . | . | . | . | -10%[46 µM]
Cn1cc(SCC(=O)N2CCCc3ccccc32)c2ccccc21 | -14% | 49%[38.3 µM] | 0% | 10µM* | -24%
COCC(C)n1c(SCC(=O)NNC(=O)c2ccc(F)cc2)nc2ccccc2c1=O (centres undefined) | -5% | 4% | 3% | 7% | -12%
CCC(C)NC(=O)C1CCN(S(=O)(=O)c2ccc3c(c2)CCCN3C(C)=O)CC1 (centres undefined) | . | . | . | . | 11%[46 µM]
Cc1nnsc1C(=O)N/N=C/c1ccc(OC(F)(F)F)cc1 | . | 4% | 2% | 11% | ?
CCOC(CNC(=O)c1ccc(N2CCc3ccccc32)c([N+](=O)[O-])c1)OCC | -19% | 25% | -6% | 10µM* | ?
O=C(COC(=O)CSc1ccc2ccccc2c1Br)NC1CC1 | . | 10µM* | 0% | -5% | -12%[46 µM]
SMILES | HPGD inh | IMPase Li cell | Luc counter | ALDH1A1 inh | Lamin A splicing
CN(C)CCNc1nc2c(c(=O)n(C)c(=O)n2C)n1C | -5% | 1% | 1%[7.66 µM] | -9%[13.5 µM] | .
Cc1cc(NC(=O)CSc2nc3ccsc3c(=O)n2Cc2ccccn2)n[nH]1 | -14% | -7%[38.3 µM] | -4% | -26% | -1%
CC1CCCN(C(C(=O)NC2CCCCC2)c2cc3c(cc2[N+](=O)[O-])OCO3)C1 (centres undefined) | 32µM* | -6% | -3% | 3% | -4%
Cc1n[nH]c(C)c1Sc1ccccc1N=Cc1cc(Cl)cc([N+](=O)[O-])c1O | -13% | 7%[38.3 µM] | 12% | ? | 2%
O=C(CSc1nnc(SCc2cccc3ccccc23)s1)N/N=C/c1c[nH]c2ccccc12 | -9% | 2% | 2% | 14µM* | ?
S=c1nc(-c2ccco2)[nH][nH]1 | 22µM* | -10%[38.3 µM] | 5% | 25µM* | -4%
Cc1cc(C)n2nc(SCCC(=O)NCc3ccccc3)nc2n1 | . | 6% | -1% | 10% | .
COC(=O)/C=C1\OC(c2ccccc2)=CC1=O | 20µM* | 18% | -1% | 10µM* | ?
O=C(Nc1cccc(-c2nc3ncccc3o2)c1)c1cc2ccccc2o1 | ? | 15% | 4% | ? | ?
COc1ccccc1Cn1nnc2c(=O)[nH]c(C3CCN(C(=O)c4ccc(F)cc4)CC3)nc21 | 11µM* | -5%[38.3 µM] | -1% | -3% | 14%
Cc1cc(Cl)ccc1OCC(=O)N1CCC(c2nc3ccccc3s2)CC1 | . | . | . | . | 6%[46 µM]
CCOC(=O)CSc1nc(N)c(C#N)c(-c2ccc(OC)cc2)c1C#N | . | . | . | ? | -3%
O=C(O)CC[P+](c1ccccc1)(c1ccccc1)c1ccccc1 | -5% | 6% | -5%[7.66 µM] | 20%[13.5 µM] | .
Cc1ccc2c(CSc3nnc(N)s3)cc(=O)oc2c1 | 20µM* | 17%[38.3 µM] | -6% | 22µM* | 4%
CC(=O)N(Cc1cc2ccc(C)c(C)c2n2nnnc12)C1CCCC1 | -11% | -17%[38.3 µM] | -5% | ? | ?
Cc1onc(-c2c(F)cccc2Cl)c1C(=O)O/N=C(\N)c1ccc([N+](=O)[O-])o1 | . | . | . | 7.9µM* | .
COc1ccc(C(=O)c2cnc3ccccc3c2-c2ccccc2)cc1 | ? | 17%[38.3 µM] | 0% | 1.4µM* | 5%
C=Cc1cccc(C)c1 | 1% | -7% | . | 6% | .
CC(=O)N(c1ccccc1)C1SC(=O)N(c2ccccc2)C1=O (centres undefined) | -15% | -7%[38.3 µM] | 14% | 0.63µM* | 14%
Cc1c(NC(=O)OCCNC(=O)Nc2ccccc2)sc(=S)n1C | -15% | 2%[38.3 µM] | -5% | -9% | -3%
CCOC(=O)c1ccc(NC(=O)CN2C(=O)CSCC2=O)cc1 | -6% | 0% | -1% | ? | -5%
CCN(CC)S(=O)(=O)c1ccc(-c2csc(C)n2)s1 | . | . | . | -13% | 10%[46 µM]
c1coc(-c2cc(C3CCNCC3)[nH]n2)c1 | . | 9% | 0% | 13% | -12%[46 µM]
CN(C)CCCN(C(=O)CCc1ccccc1)c1nc2c(F)cccc2s1 | -7% | -8% | -3% | -2% | ?
